# From PubChem BioAssay (NCATS)
# Values joined by “and” are separate entries in the source; they are usually repeats but may differ in a detail not shown here. Equal entries are not always repeated. Records with an inconclusive call do not appear. Active and inactive are the calls of the source. Unless noted, the call rests on the fitted dose curve; in most records, active means well fitted curve in the direction sought with a large enough effect; inconclusive means small, poorly fitted or top-dose-only effect, or another doubt; inactive means no such curve, though single readings can be large; an effect the other way counts as inactive or inconclusive.
# Tests used:
# [1] = qHTS Assay for Lipid Storage Modulators (AID 1519; calls by dose curve; on activity change, negative = inhibition: on the % scale 0 is the no-effect control and ±100 the full control effect); settings: Drosophila S3 cells, BODIPY lipid droplet/cell ratio, laser cytometry, cells loaded with oleic acid
# How it was run: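 Cells seeded at 5,000 per well were treated with compounds over a concentration series and loaded with oleic acid (400 uM, as added). Lipid droplet fluorescence (488 nm excitation, 500-530 nm channel) was read by laser-scanning cytometry and normalized to 20 uM Triacsin C.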
# [2] = target: DNA repair nuclease/redox regulator APEX1 (Homo sapiens) (UniProt P27695); assay: qHTS Validation Assay for Inhibitors of the Human Apurinic/apyrimidinic Endonuclease 1 (APE1) (AID 1705; further: potency means the concentration at half of the fitted maximal effect;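 on activity change, negative = inhibition: TAMRA fluorescence gain over two minutes as APE1 cuts a quenched THF abasic duplex; on the % scale 0 is the no-effect control and ±100 the full control effect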)
# DNA repair nuclease/redox regulator APEX1 (Homo sapiens), sequence (P27695 whole entry, looked up): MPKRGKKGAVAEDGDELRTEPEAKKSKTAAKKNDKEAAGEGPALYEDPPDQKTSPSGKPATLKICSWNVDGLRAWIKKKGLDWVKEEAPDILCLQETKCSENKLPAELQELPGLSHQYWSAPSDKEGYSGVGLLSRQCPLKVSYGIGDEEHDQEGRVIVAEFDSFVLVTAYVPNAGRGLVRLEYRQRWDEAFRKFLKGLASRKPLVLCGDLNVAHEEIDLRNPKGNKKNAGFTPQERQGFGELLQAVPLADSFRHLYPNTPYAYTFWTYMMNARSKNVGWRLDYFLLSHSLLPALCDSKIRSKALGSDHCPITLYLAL
# How it was run: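 Substrate: 50 nM final fluorophore/quencher THF-abasic duplex. Enzyme preincubated with compounds 15 min, RT. Progress derived from fluorescence difference, third minus first kinetic read.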
# [3] = Counterscreen for APE1 Inhibitors: Fluorescent Dye Displacement Validation Assay (AID 1707);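 further: plate controls were ThO with dsDNA and no compound for no effect and ThO without dsDNA for full effect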
# How it was run: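 Signal: ThO fluorescence (ex 480 nm/em 540 nm) on binding 50 nM dsDNA; displacement by test compound reduces it. Conditions: 250 nM dye, 50 mM Tris-HCl pH7.5, 2 mM MgCl2, 50mM NaCl, 0.01% Tween-20.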
# [4] = target: Endonuclease 4 (Escherichia coli (strain K12)) (UniProt P0A6C1); assay: Counterscreen for APE1 Inhibitors: qHTS Validation Assay for Inhibitors of Endonuclease IV (AID 1708); further: on the % scale 0 is the no-effect control and ±100 the full control effect
# How it was run: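 Conditions: 2 nM enzyme, 50 nM TAMRA/BHQ-2 substrate, pH 7.5 Tris buffer with 2 mM MgCl2, RT. Compound preincubation 15 min; readout three fluorescence reads 60 s apart, third-minus-first.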
# [5] = qHTS for differential inhibitors of proliferation of Plasmodium falciparum line 7G8 (AID 1815);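 further: parasite growth measured after three days of incubation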; further: potency means the concentration at half of the fitted maximal effect;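 on activity change, negative = inhibition: plate controls were vehicle wells for no effect and reference inhibitor wells for full effect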
# [6] = qHTS for differential inhibitors of proliferation of Plasmodium falciparum line GB4 (AID 1816); settings: Potency: Plasmodium falciparum GB4 proliferation inhibition;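 further: parasite growth measured after 72 h incubation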; further: potency means the concentration at half of the fitted maximal effect;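 on activity change, negative = inhibition: 0% = vehicle DMSO and -100% = reference inhibitor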
# [7] = qHTS for differential inhibitors of proliferation of Plasmodium falciparum line 3D7 (AID 1876); further: potency means the concentration at half of the fitted maximal effect
# [8] = qHTS for differential inhibitors of proliferation of Plasmodium falciparum line D10 (AID 1877);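 further: parasites grown with compound for 72 h before DNA staining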; further: potency means the concentration at half of the fitted maximal effect;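 on activity change, negative = inhibition: plate controls were vehicle wells for no effect and reference inhibitor wells for full effect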
# [9] = qHTS for differential inhibitors of proliferation of Plasmodium falciparum line Dd2 (AID 1882); settings: Potency: Plasmodium falciparum Dd2 proliferation inhibition; further: nearly all actives have a fitted effect of over 65% in size; further: potency means the concentration at half of the fitted maximal effect;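 on activity change, negative = inhibition: plate controls were DMSO vehicle for no effect and 0.29 µM artemisinin for full effect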
# How it was run: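 SYBR Green DNA fluorescence (ex 485, em 535 nm) after overnight lysis quantifies parasite growth; compound exposure lasted 72 h at 37 C on infected red cells at 2.5% hematocrit, 0.3% parasitemia (final). Artemisinin 0.29 uM and vehicle wells define normalization.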
# [10] = measured here: cell count channel max response
# [11] = measured here: lipid channel max response
Structure (SMILES),"activity change, negative = inhibition ([1]; at 57.5 µM (top of the series))","max response [1, 10]","max response [1, 11]",Potency [2],Potency [3],Potency [4],Potency [5],Potency [6],Potency [7],Potency [8],Potency [9],"activity change, negative = inhibition ([1]; at 25.7 µM (top of the series))"
Fc1ccc([C@@H]2CCNC[C@H]2COc2ccc3c(c2)OCO3)cc1,-0.973% (inactive),-19.9%,-18.8%,inactive,inactive,inactive,5.62 µM (active),5.01 µM (active),7.08 µM (active),12.6 µM (active),11.2 µM (active),
Cc1cc(C(C)(C)C)c(O)c(C)c1CC1=NCCN1,-2.77% (inactive) and 10.3% (inactive),-11.5% and -13.2% and 34.1%,-16% and -15.4% and 53.3%,inactive,inactive,inactive,,,,,inactive,-3.48% (inactive)
CS(=O)(=O)Nc1ccc([N+](=O)[O-])cc1Oc1ccccc1,14.1% (inactive),3.21% and 14.6%,2.41% and 33.1%,39.8 µM (active),inactive,inactive,inactive,,inactive,inactive,inactive,-1.76% (inactive)
CC(C)(Oc1ccc(C2CC2(Cl)Cl)cc1)C(=O)O (configuration not stated),1.98% (inactive),-18.9%,-26.3%,inactive,inactive,inactive,inactive,inactive,inactive,inactive,inactive,
CN1CCN(CCCN2c3ccccc3Sc3ccc(Cl)cc32)CC1,2.24% (inactive),-2.79% and -1.33%,-5.2% and 2.08%,inactive,inactive,,5.01 µM (active),10 µM (active),6.31 µM (active),12.6 µM (active),11.2 µM (active),-2.25% (inactive)
Nc1nc2c(ncn2COC(CO)CO)c(=O)[nH]1,-0.373% (inactive),0.439% and 44.9%,0.456% and 46.2%,inactive,inactive,,inactive,inactive,inactive,inactive,inactive,-0.899% (inactive)
NS(=O)(=O)c1cc2c(cc1Cl)NCNS2(=O)=O,7.4% (inactive),-3.42% and 12.6%,-4.41% and 24.1%,,inactive,inactive,inactive,,inactive,inactive,inactive,0.69% (inactive)
O=C(C1CCCCC1)N1CC(=O)N2CCc3ccccc3C2C1 (configuration not stated),2.76% (inactive),-17.9%,-16.6%,inactive,inactive,inactive,,,,,,
CN(C)CCCN1c2ccccc2CCc2ccc(Cl)cc21,1.94% (inactive),-4.06% and 0.0678%,-5.65% and 2.74%,inactive,inactive,inactive,5.01 µM (active),5.01 µM (active),10 µM (active),11.2 µM (active),7.94 µM (active),-2.54% (inactive)
CC(COc1ccccc1)N(CCCl)Cc1ccccc1 (configuration not stated),6.18% (inactive),11.9%,23.2%,inactive,inactive,,,,,,,
CN1CCC(=C2c3ccccc3C=Cc3ccccc32)CC1,0.516% (inactive),4.35% and -11%,-0.358% and -12.9%,inactive,inactive,inactive,5.01 µM (active),8.91 µM (active),11.2 µM (active),12.6 µM (active),5.01 µM (active),-4.01% (inactive)
COc1nc(C)nc(Cl)c1NC1=NCCN1,,-13%,-15%,inactive,inactive,inactive,inactive,inactive,inactive,inactive,inactive,-2% (inactive)
O=C(c1ccc(OCCN2CCCCC2)cc1)c1c(-c2ccc(O)cc2)sc2cc(O)ccc12,1.97% (inactive),-4.67% and -13.2%,-4.93% and -10.5%,inactive,,,4.47 µM (active),2 µM (active),2.82 µM (active),3.16 µM (active),,-1.98% (inactive)
CN(C)CCC=C1c2ccccc2C=Cc2ccccc21,0.751% (inactive),-6.8% and 1.02%,-7.37% and 4.03%,4.47 µM (active),inactive,,5.01 µM (active),11.2 µM (active),11.2 µM (active),,,-1.76% (inactive)
CCc1cccc2c3c([nH]c12)C(CC)(CC(=O)O)OCC3 (configuration not stated),2.38% (inactive) and -6.74% (inactive),1.96% and -60.6%,5.72% and -61.2%,inactive,inactive,inactive,inactive,inactive,inactive,inactive,inactive,
CCC1(C)CC(=O)NC1=O (configuration not stated),5.33% (inactive) and 1.46% (inactive),13.5% and 40.9%,22.9% and 41%,inactive,inactive,inactive,inactive,inactive,inactive,inactive,inactive,
NCCCCCC(=O)O,7.83% (inactive) and -0.624% (inactive),-1.8% and 21.2% and -62.4%,-4.61% and 34.1% and -65.3%,inactive,inactive,inactive,inactive,inactive,inactive,inactive,inactive,-1.59% (inactive)
Clc1ccc(C(c2ccccc2Cl)C(Cl)Cl)cc1 (configuration not stated),11.4% (inactive) and -0.0471% (inactive),11% and -19.2%,22.4% and -18.8%,inactive,inactive,inactive,inactive,inactive,inactive,inactive,inactive,
